This is an account of results in PubChem BioAssay AID651820 (National Center for Advancing Translational Sciences (NCATS), 2012).

Each structure is given as a SMILES string. Hit rate of the full screen: of about 340,000 compounds, about 12,000 (3.5%) were called active. Inconclusive results (about 18%) are left out. The full list was thinned out, with actives kept by preference. Values without a mark were called inactive. Calls come from the whole dose curve; as a rule, active = well fitted inhibition curve with a large enough effect; inconclusive = small, poorly fitted or top-dose-only effect, or another doubt; inactive = no such curve, though single readings can be large or run the other way.
% is set by controls: 0 for no effect and ±100 for the full control effect; potency is the fitted concentration of half-maximal effect.

The nature of this experiment: qHTS Assay for Inhibitors of Hepatitis C Virus (HCV). The conditions noted are these: Huh7.5.1 HCVcc-Cre infection, luciferase reporter, 44 h; series mostly up to 41.8 µM; activity change, negative = inhibition: at the top concentration. The gist of the method:
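Reporter virus HCVcc-Cre (~0.5 moi) infects cells exposed to compound; seeding density 1,000 cells/well with 4 h settling beforehand. Luminescence, 15 sec read, taken 44 h post-infection following a 15 min RT substrate incubation.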
On to `COc1ccc([C@H]2CC(=O)C=C(/C=C/c3ccccc3)C2)cc1`, for which the “activity change, negative = inhibition” value is 1.94%. `CCC(=O)NC(=S)Nc1ccc(NC(=O)c2ccco2)c(Cl)c1`: the “activity change, negative = inhibition” value is -21.3%. In the case of `CC12CCCCC1=CC(=O)CC2` (stereo not drawn), the “activity change, negative = inhibition” value is 9.2%. `COc1ccc(OCC(=O)Nc2ccc(NC(=O)c3ccco3)c(C)c2)cc1`: the “activity change, negative = inhibition” value is 9.3%. As to `CCCCCCCN=C(C)c1ccccc1O`, the “activity change, negative = inhibition” value is 16%. On the same count and under the same terms, with `O=C(Nc1ccncc1)c1cc2ccccc2o1` the figure was -23.4%; with `CCOc1ccc(CC(=O)NCCS(=O)(=O)N2CCN(c3ccccc3)CC2)cc1`, -0.883% [at 8.37 µM]; with `CN(CC(=O)Nc1cccc(F)c1)C(=O)C1CSC2(C)CCC(=O)N12` (stereo not drawn), 6.19%. With `COC(=O)c1c(NC(=O)CSc2nncs2)sc2c1CCCCC2`, the Potency was 7.08 µM (active). Turning to `COc1ccc(CNS(=O)(=O)c2ccc(NC(=O)N3CCCCC3)cc2)cc1`, the Potency was 8.91 µM (active). With `O=C(CSc1nnc(CN2CCCC2)n1-c1ccc(F)cc1)c1ccc2c(c1)OCO2`, the “activity change, negative = inhibition” value is -6.26%. Regarding `O=C(CCc1ccccc1Cl)Nc1ccc(S(=O)(=O)Nc2nccs2)cc1`, the “activity change, negative = inhibition” value was 1.35%. Still for that read-out and setting: with `O=C(CNC(=O)c1ccccc1Br)NNC(=O)c1cccs1` the figure was 9.22%; with `CCc1ccc(-c2nn(-c3ccccc3C)cc2C(=O)N2CCN(C3CCS(=O)(=O)C3)CC2)cc1` (stereo not drawn), -0.968%; with `Cc1ccc(C(=O)NCCNC(=O)c2cnccn2)cc1`, 4.04%. Regarding `Cc1cc(N2CCN(c3ccccc3)CC2)nc(N2CCOCC2)n1`, the “activity change, negative = inhibition” value was -27.5%. With `Nc1nc(-c2ccccc2)cc(-c2ccccc2)n1`, the Potency was 10 µM (active).

For the molecule `Cc1noc(C)c1S(=O)(=O)N(C)C[C@H]1Oc2ccc(NC(=O)C3CC3)cc2C(=O)N([C@H](C)CO)C[C@@H]1C`, the “activity change, negative = inhibition” value was 11.4%. Same read-out and setting: with `C#CCOCCOCCOCCNc1nc(N2CCN(C(=O)[C@H](CCCCN)n3cc(CCC(=O)O)nn3)CC2)nc(N2CCN(C(=O)[C@H](CCCCN)n3cc(CC(C)O)nn3)CC2)n1` (stereo partly drawn) the figure was 0.129%. As for `O=C(c1cc(-c2ccc(F)cc2)on1)N1CCN(c2ccc(F)cc2)CC1`, the “activity change, negative = inhibition” value is -27%. Regarding `CCOc1cc(/C=N/O)cc(Br)c1OC`, the Potency is 8.91 µM (active).

On to `Cc1cccc(NC(=O)Cn2c(=O)n(Cc3ccccc3)c(=O)c3c(C)c(C)sc32)c1`, for which the Potency is 10 µM (active).

Turning to `CC(=O)NC(CC(=O)Nc1ccc(S(=O)(=O)N2CCOCC2)cc1)c1ccccc1` (stereo not drawn), the “activity change, negative = inhibition” value is -6.34%.

Turning to `Cc1ccc(S(=O)(=O)N(C)C)cc1NC(=O)COC(=O)/C=C/c1cccs1`, the “activity change, negative = inhibition” value was -12.4%. Still for that read-out and setting: the value for `CCCn1c(=NC(C)=O)c(C(=O)OCC)cc2c(=O)n3ccccc3nc21` was -22.4%; that for `COc1cc(/C=C/C(=O)OCC(=O)NCCCc2ccccc2)ccc1O` was -14.3%. Same read-out and setting: with `CN(C)CCOC1c2ccccc2-c2ccccc21` the figure was -15.1%.

In the case of `Cn1c(=O)n(CCc2ccccc2)c(=O)c2c1nc1n2CCCN1c1ccccc1`, the “activity change, negative = inhibition” value was -15.1%. As for `N#CCSc1nc2ccc(N3CCOCC3)cc2c(=O)n1CCc1ccccc1`, the Potency is 10 µM (active).

Regarding `CCN(CC(=O)NCc1ccc(F)cc1)S(=O)(=O)c1ccc(Cl)s1`, the “activity change, negative = inhibition” value was -12.5%. Same read-out and setting: the value for `Cc1cc(NC(=O)CSCC(=O)NC(C)c2ccccc2)no1` (stereo not drawn) was 2.94%.

In the case of `CCN(CC)CCCNC(=O)c1cn(C)c2ccc(S(=O)(=O)N(C)C3CCCCC3)cc2c1=O`, the “activity change, negative = inhibition” value was -9.03%.

For the molecule `CCOC(=O)c1c(C)[nH]c2c1-c1ccccc1C(=O)C2=O`, the Potency was 2.51 µM (active). For the molecule `COC(=O)[C@]1(C)N[C@H](CN(C)C(=O)c2ccc(C(C)(C)C)cc2)[C@@H]2C(=O)N(C)C(=O)[C@@H]21`, the activity change, negative = inhibition was -14.2% [at 8.37 µM]. For `CN(C)S(=O)(=O)c1cccc(NC(=O)COc2ccc3ccccc3c2)c1`, the Potency is 22.4 µM (active). With `CCOC(=O)CSc1nnc(CNc2ccc(F)cc2)o1`, the “activity change, negative = inhibition” value was 2.35%. Take `Cc1c(NS(=O)(=O)c2cc(C(=O)NCCc3ccc(F)cc3)cc(Cl)c2Cl)c(=O)n(-c2ccccc2)n1C`: the “activity change, negative = inhibition” value was 14.6%. With `CCCCn1c(SCC(=O)N2CCC(C(=O)OCC)CC2)nc2cc(S(N)(=O)=O)ccc21`, the “activity change, negative = inhibition” value was -7.54%. Same read-out and setting: with `O=C1NC(Cc2ccc(O)cc2)c2nc3ccc(Cl)cc3c(=O)n2-c2ccccc21` (stereo not drawn) the figure was 4.73%; with `CC(=O)N(O)CCCCCNC(=O)CCC(=O)N(O)CCCCCNC(=O)CCC(=O)N(O)CCCCCNC(=O)CCC(=O)O`, -9.7%; with `COC1=NC2=NCCN2C(OC)=N1`, -0.005%. For `CCOc1ccc(/C=C(/C#N)c2nnc(N3CCOCC3)n2-c2ccccc2)cc1OC`, the “activity change, negative = inhibition” value was 2.12%. Take `CC1CC2=C(CC1/C=N/NC(N)=S)C(C)(C)CCC2` (stereo not drawn): the Potency was 6.31 µM (active). Turning to `Cc1ccc(CSc2nc3[nH]ncc3c(=O)[nH]2)cc1`, the “activity change, negative = inhibition” value is -3.65%. On to `COCCCNC(=O)/C=C/c1ccc(OCc2c(F)cccc2Cl)cc1`, for which the “activity change, negative = inhibition” value is -5.61%. Take `O=C(COC(=O)c1ccc2c(c1)OCCO2)NCc1ccccc1Cl`: the “activity change, negative = inhibition” value was -1.28%. On to `CCOc1ccc(C(=O)CCC(=O)NC2=NCCS2)cc1`, for which the “activity change, negative = inhibition” value is 5.16%. The same measure, in the same setting: with `O=C(NCCc1ccc(F)cc1)c1ccc2nccnc2c1` the figure was -8.35%.
